Experimental data as given in PubChem BioAssay.
Results filed as inconclusive are left out. Active and inactive are the calls of the source.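 How the source made its calls, unless noted: active means cell viability at or below a set limit in both duplicate runs, the limit being the all-compound median minus 4 SD (cut at about 23% in these data, passing the limit was not always enough); inconclusive means no clear call, values can overlap the other calls; inactive means the rest.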

How the values were obtained:
[1] = reducers of endogenous Her2 protein level, primary screen, SKBR3 breast tumor cells, AlphaScreen, ATP viability (AID 461;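 active means Her2 level under about 52% in both replicate screens, with viability over 70% of control, limit read from the data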;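 on Her2 level: lower value means less Her2 protein in the cells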;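 on viability: percent of carrier control wells set as 100% viability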); conditions: 18-24 h, measured here: SKBR3 viability, ATP luminescence, at 10 µM
[2] = molecular target: Receptor tyrosine-protein kinase erbB-2 (Homo sapiens) (UniProt P04626); test: as above; conditions: 18-24 h, at 10 µM, stronger effect = lower value
[3] = SK-BR-3 cell growth inhibitors, pilot screen, 24 h, human (AID 572;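 active means viability at or below 10% of carrier control in both of two separate runs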;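 further: compound exposure lasted between 18 and 24 h rather than exactly 24 h; 100% = carrier-treated control wells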); conditions: SK-BR-3 viability, CellTiter-Glo luminescence, at 10 µM, stronger effect = lower value
[4] = growth inhibitors of H69AR lung tumor, primary screen, human, duplicate replicates (AID 580;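 active means viability at or under a set limit in both replicates, limit being median viability minus 3 SD, cut at about 48% in these data, passing the limit was not always enough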;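 further: 100% = mean luminescence of untreated wells and 0% = no signal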); conditions: H69AR lung tumor cells viability, ATP luminescence, 72 h; at 10 µM; stronger effect = lower value
[5] = reversal of MRP1-mediated doxorubicin resistance, pilot screen, H69AR cells, doxorubicin co-treatment (AID 601;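 active means viability loss from added drug above about 55%, and viability with drug at most 40%, in both replicates, limit read from the data, passing the limit was not always enough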); conditions: CellTiter-Glo, 72 h, at 10 µM; for differential viability (reversal): stronger effect = higher value
[6] = 384-well plate pilot, post-Golgi transport modulator project, inhibition of yeast transport mutant growth (AID 636; in the data active means inhibition above about 31%); conditions: absorbance 615 nm, about 18 h, stronger effect = higher value
[7] = growth suppression of yeast trafficking mutant, preliminary HTS, modulators of trafficking downstream of Golgi apparatus project, 1536-format plate, OD 615 nm (AID 637; in the data active means inhibition above about 30%); conditions: yeast transport mutant growth, absorbance 615 nm, 18 h; stronger effect = higher value
[8] = OD615 S. cerevisiae growth inhibition, permissive medium, pilot counter-assay, permissive growth control for S. cerevisiae lifespan shortening project (AID 705;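 active means growth inhibition above 25% in both replicates, a cutoff set 3 SD above the mean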); conditions: OD615, 24 h, at 10 µM, stronger effect = higher value
[9] = Restrictive medium S. cerevisiae growth inhibition, OD615, pilot screen of yeast lifespan reduction project, restrictive growth control (AID 706;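 active means growth inhibition above a set limit, 3 SD over mean compound inhibition, in both replicates, cut at about 43% in these data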;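 further: modified DeaD lifespan yeast strain shifted to restrictive glucose medium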); conditions: OD615, 48 h, at 10 µM, stronger effect = higher value
[10] = viability gain of MRP-1-high H69AR cells under doxorubicin, pilot screen, MRP-1 activator project, CellTiter-Glo, duplicate (AID 807;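 active means viability increase at or above a cutoff of the median across tested compounds plus 3 SD, cut at about 8.5% in these data, passing the limit was not always enough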;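 further: compound pretreatment 18-22 h then 72 h combined with doxorubicin; 0% = doxorubicin alone and 100% = vehicle without doxorubicin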); conditions: H69AR viability with doxorubicin, CellTiter-Glo luminescence; at 10 µM; stronger effect = higher value
[11] = growth suppression of beta-catenin knockout HCT116, pilot screen, human colon tumor cells (AID 823); conditions: CellTiter-Glo, 60 h, at 10 µM, stronger effect = lower value;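 further: 0% = wells killed by 20 µM Hyamine and 100% = untreated DMSO cell wells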
[12] = growth suppression of PTEN-deleted HCT116, pilot screen, cell-based, HCT116 clonal line, CellTiter-Glo (AID 824;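 active means viability at or below 27.92% in each of two runs, the all-compound median minus 4 SD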;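 further: 0% = 20 µM Hyamine control and 100% = vehicle cell control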); conditions: 60 h, at 10 µM, stronger effect = lower value
[13] = inhibitors of the yeast RAM network, pilot screen, dse1pr::URA3 reporter, 5-FOA selection (AID 869;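 active means inhibition over a set limit, the all-compound mean plus 3 SD, in both replicate runs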;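 further: 0% = DMSO wells with no growth and 100% = 10 µM 1-NA-PP1 with full growth; RAM network block rescues cells from 5-FOA so hits raise OD615 growth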); conditions: S. cerevisiae dse1pr::URA3 5-FOA growth, OD615, 2 d; at 10 µM; stronger effect = higher value; strain carries analog-sensitive mutant Cbk1 kinase
[14] = RAM signaling pathway blockade in yeast – S. cerevisiae, Pdr1DBD-CYC8 efflux-inhibited sensitized strain, primary screen (AID 1298;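 active means RAM network inhibition above 8.4% in each of two replicates, 3 SD over the compound average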;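 further: 0% = DMSO untreated cells without growth and 100% = 10 µM 1-NA-PP1 full growth; higher means more yeast growth rescued from 5-FOA killing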); conditions: S. cerevisiae cbk1-as DSE1-URA3 strain, 5-FOA growth OD615, 2 d; at 50 µM; stronger effect = higher value
[15] = HUVEC growth inhibition – cell-based, human, primary screen (AID 575;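 active means viability at or below 30% in both replicate assays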;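 further: 100% = median of untreated cell wells with 0.1% DMSO on each plate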); conditions: HUVEC proliferation, CellTiter-Glo luminescence, 72 h; at 10 µM; stronger effect = lower value
[16] = H69AR cells + 2 uM doxorubicin, measured here: viability with 2 uM doxorubicin, stronger effect = lower value
[17] = H69AR cells, compound alone cytotoxicity

Receptor tyrosine-protein kinase erbB-2 (Homo sapiens), sequence (P04626 whole entry, looked up): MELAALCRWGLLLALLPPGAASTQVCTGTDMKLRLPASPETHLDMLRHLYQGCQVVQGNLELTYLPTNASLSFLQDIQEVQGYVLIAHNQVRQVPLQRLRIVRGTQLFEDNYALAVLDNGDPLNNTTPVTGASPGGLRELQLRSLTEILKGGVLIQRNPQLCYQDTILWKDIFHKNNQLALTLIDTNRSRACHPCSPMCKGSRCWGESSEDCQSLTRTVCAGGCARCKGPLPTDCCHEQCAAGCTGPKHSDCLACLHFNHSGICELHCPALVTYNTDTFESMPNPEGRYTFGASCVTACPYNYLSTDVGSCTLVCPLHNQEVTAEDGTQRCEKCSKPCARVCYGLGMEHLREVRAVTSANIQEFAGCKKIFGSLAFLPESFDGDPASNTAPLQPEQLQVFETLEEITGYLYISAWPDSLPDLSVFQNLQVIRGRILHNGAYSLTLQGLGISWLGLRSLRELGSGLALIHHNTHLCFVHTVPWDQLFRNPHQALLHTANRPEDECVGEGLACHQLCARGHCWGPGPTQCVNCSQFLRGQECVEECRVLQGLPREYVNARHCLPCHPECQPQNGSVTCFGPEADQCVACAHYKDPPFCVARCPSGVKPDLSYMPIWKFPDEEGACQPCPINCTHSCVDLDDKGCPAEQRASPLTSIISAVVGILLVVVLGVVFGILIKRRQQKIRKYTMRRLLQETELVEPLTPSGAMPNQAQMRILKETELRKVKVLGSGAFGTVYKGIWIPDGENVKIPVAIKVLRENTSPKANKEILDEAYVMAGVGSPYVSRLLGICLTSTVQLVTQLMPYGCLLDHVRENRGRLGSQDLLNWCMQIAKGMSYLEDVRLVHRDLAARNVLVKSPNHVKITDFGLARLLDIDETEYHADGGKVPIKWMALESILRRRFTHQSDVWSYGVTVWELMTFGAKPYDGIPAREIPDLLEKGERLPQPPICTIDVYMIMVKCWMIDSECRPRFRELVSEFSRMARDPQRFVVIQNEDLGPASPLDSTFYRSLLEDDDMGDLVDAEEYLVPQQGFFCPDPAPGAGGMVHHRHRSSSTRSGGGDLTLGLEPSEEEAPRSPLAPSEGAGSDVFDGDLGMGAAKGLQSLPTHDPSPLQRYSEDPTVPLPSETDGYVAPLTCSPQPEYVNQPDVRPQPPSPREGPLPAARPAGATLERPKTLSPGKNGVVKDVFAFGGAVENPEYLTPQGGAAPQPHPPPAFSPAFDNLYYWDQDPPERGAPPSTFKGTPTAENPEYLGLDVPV

CC1CCCCN1S(=O)(=O)c1ccc(NC(=O)c2cccs2)cc1 (stereo unspecified)
83.6%: viability [5, 16]
inactive: Her2 level [2] 83% | viability [3] 73.5% | viability [4] 85.5% | differential viability (reversal) ([5]; H69AR cells + 2 uM doxorubicin) 1.84% | inhibition [6] -1.17% | inhibition [7] -13.2% | growth inhibition [8] -8.63% | growth inhibition [9] -13.5% | viability increase [10] -4.32% | viability [11] 76.2% | viability [12] 82% | inhibition [13] 1.48% | RAM network inhibition [14] 0.93%
73.5%: viability [1]
85.5%: viability [5, 17]

COCCN1C=C(C(=O)OC)C(c2cc3c(cc2Br)OCO3)C(C(=O)OC)=C1
81.2%: viability [5, 16]
inactive: viability [3] 97% | viability [15] 89.2% | viability [4] 84.5% | differential viability (reversal) ([5]; H69AR cells + 2 uM doxorubicin) 3.38% | inhibition [6] -4.13% | inhibition [7] -1.09% | growth inhibition [8] -12.8% | growth inhibition [9] -14.6% | viability increase [10] -1.16% | viability [11] 58.3% | viability [12] 58.6% | inhibition [13] 0.41% | RAM network inhibition [14] 0.62%
84.5%: viability [5, 17]

O=C(NCCN1C(=O)C2C3C=CC(C3)C2C1=O)Nc1ccccn1 (stereo unspecified)
83.3%: viability [5, 16]
95.8%: viability [5, 17]
114%: viability [1]
inactive: Her2 level [2] 102% | viability [3] 114% | viability [4] 95.8% | differential viability (reversal) ([5]; H69AR cells + 2 uM doxorubicin) 12.5% | inhibition [6] -3.6% | inhibition [7] -2.33% | growth inhibition [8] 5% | growth inhibition [9] -0.24% | viability increase [10] -0.81% | viability [11] 107% | viability [12] 92.2% | inhibition [13] 0.595% | RAM network inhibition [14] 3.24%

Cc1cc(/C=N/n2cnnc2)c(C)n1-c1cccc(Cl)c1
86.4%: viability [5, 17]
inactive: Her2 level [2] 92% | viability [3] 84% | viability [4] 86.4% | differential viability (reversal) ([5]; H69AR cells + 2 uM doxorubicin) 20.5% | inhibition [6] -5.26% | inhibition [7] 3.83% | growth inhibition [8] -2% | growth inhibition [9] 22.7% | viability increase [10] -3.15% | viability [11] 83.7% | viability [12] 73.2% | inhibition [13] 2.75% | RAM network inhibition [14] 2.81%
65.9%: viability [5, 16]
84%: viability [1]

O=C(CS(=O)(=O)c1cn(Cc2ccc(F)cc2)c2ccccc12)N1CCCCC1
99.9%: viability [5, 17]
92%: viability [1]
88%: viability [5, 16]
inactive: Her2 level [2] 88.5% | viability [3] 92% | viability [4] 99.9% | differential viability (reversal) ([5]; H69AR cells + 2 uM doxorubicin) 11.9% | inhibition [6] -5.68% | inhibition [7] -5.17% | growth inhibition [8] -24.1% | growth inhibition [9] -12.8% | viability increase [10] -3.63% | viability [11] 82.4% | viability [12] 82.9% | inhibition [13] 2.3% | RAM network inhibition [14] 5%

COc1ccc(NC(=O)Nc2ccc(N3CCCC3=O)cc2)cc1OC
inactive: viability [3] 126% | viability [15] 104% | viability [4] 104% | differential viability (reversal) ([5]; H69AR cells + 2 uM doxorubicin) 15.2% | inhibition [6] -4.93% | inhibition [7] -3.64% | growth inhibition [8] -1.9% | growth inhibition [9] 3.45% | viability increase [10] -3.97% | viability [11] 107% | viability [12] 93.8% | inhibition [13] 0.135% | RAM network inhibition [14] 0.87%
104%: viability [5, 17]
89.1%: viability [5, 16]

Cc1cc(C)c2c(=O)n(CC(=O)NCCCN3CCN(c4ccccc4F)CC3)sc2n1
107%: viability [1]
3.21%: viability [5, 17]
inactive: Her2 level [2] 70.5% | viability [3] 107% | differential viability (reversal) ([5]; H69AR cells + 2 uM doxorubicin) 2.02% | inhibition [6] -4.8% | inhibition [7] 10% | growth inhibition [8] 16.2% | growth inhibition [9] 7.71% | viability increase [10] -7.84% | inhibition [13] 1.52% | RAM network inhibition [14] 5%
active: viability [4] 3.21% | viability [11] 3.95% | viability [12] 1.7%
1.19%: viability [5, 16]

Cc1ccccc1-c1nc(CN2CCC(C(=O)NC3CCN(Cc4ccccc4)CC3)CC2)c(C)o1
79%: viability [5, 16]
86.3%: viability [5, 17]
inactive: Her2 level [2] 77.5% | viability [3] 91% | viability [4] 86.3% | differential viability (reversal) ([5]; H69AR cells + 2 uM doxorubicin) 7.26% | inhibition [6] -5.87% | inhibition [7] 3% | growth inhibition [8] -8.2% | growth inhibition [9] -3.5% | viability increase [10] -7.96% | inhibition [13] 1.26% | RAM network inhibition [14] 1.75%
active: viability [11] 6.4% | viability [12] 9.9%
91%: viability [1]

COCc1cc(C)nc(Nc2ccc(C)cc2C)c1C#N
inactive: viability [3] 70% | viability [15] 84.8% | viability [4] 104% | differential viability (reversal) ([5]; H69AR cells + 2 uM doxorubicin) 9.25% | inhibition [6] -2.43% | inhibition [7] 2.46% | growth inhibition [8] -9.57% | growth inhibition [9] -2.85% | viability increase [10] -4.12% | viability [11] 97.2% | viability [12] 90.6% | inhibition [13] 1.15% | RAM network inhibition [14] 0.15%
104%: viability [5, 17]
95.1%: viability [5, 16]

Cc1ccc(C(=O)Nc2ccc(Cl)cn2)cc1S(=O)(=O)N1CCOCC1
93%: viability [5, 16]
inactive: viability [3] 90% | viability [15] 78.3% | viability [4] 81.5% | differential viability (reversal) ([5]; H69AR cells + 2 uM doxorubicin) -11.5% | inhibition [6] 0.39% | inhibition [7] 5% | growth inhibition [8] -3.23% | growth inhibition [9] 0.715% | viability increase [10] 1.52% | viability [11] 86.4% | viability [12] 79.9% | inhibition [13] 1.39% | RAM network inhibition [14] 5.97%
81.5%: viability [5, 17]
